# The supplement of paper PMC11732987, “Enantioselective OTUD7B fragment discovery through chemoproteomics screening and high-throughput optimisation” (Communications Chemistry, 2025)
# Unmarked numbers belong to inactive results.
# How the values were obtained:
# Assay in all cases: log2 ratio of Biotin-Ahx-Ub-VS probe labelling (fragment/DMSO); higher = less target engagement (more negative = stronger competition), active = hit call of the paper (q ≤ 0.05, log2 ratio ≤ -1)
# Settings in all cases: compound concentration: 200 uM; treatment time: 3 h
# ALG13 = target: T1, ALG13 (UniProt Q9NP73)
# T1 sequence (whole entry): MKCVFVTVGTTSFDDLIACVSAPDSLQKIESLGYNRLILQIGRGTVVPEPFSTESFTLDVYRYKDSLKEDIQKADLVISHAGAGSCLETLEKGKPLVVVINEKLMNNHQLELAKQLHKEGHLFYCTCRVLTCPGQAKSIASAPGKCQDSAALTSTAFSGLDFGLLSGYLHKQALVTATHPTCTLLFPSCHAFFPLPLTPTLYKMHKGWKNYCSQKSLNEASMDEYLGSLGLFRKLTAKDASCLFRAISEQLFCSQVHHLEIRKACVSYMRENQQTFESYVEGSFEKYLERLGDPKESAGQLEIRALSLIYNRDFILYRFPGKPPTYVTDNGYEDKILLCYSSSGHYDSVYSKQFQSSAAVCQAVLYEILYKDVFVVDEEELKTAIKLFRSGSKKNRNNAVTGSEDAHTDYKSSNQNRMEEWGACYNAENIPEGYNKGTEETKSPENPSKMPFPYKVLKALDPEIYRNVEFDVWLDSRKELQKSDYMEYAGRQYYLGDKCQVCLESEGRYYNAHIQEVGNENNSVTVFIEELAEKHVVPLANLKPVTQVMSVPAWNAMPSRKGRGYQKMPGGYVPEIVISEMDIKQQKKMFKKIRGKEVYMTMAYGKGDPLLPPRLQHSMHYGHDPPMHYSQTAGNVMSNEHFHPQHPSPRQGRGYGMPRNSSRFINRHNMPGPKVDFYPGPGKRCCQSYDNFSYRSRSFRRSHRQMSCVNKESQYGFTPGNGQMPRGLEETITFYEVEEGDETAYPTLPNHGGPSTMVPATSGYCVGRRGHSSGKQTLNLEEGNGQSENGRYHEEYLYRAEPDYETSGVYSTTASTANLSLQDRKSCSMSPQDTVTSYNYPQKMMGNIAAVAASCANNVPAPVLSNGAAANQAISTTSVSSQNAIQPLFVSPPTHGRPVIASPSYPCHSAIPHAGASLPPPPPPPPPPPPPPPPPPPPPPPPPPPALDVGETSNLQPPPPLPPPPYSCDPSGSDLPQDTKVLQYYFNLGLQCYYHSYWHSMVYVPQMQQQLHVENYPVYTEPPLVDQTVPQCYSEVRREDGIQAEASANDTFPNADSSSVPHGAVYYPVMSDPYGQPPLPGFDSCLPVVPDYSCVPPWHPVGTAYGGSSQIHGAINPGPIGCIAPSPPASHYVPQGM
# Outline: (§1)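 Lysate from HEK293T cells, 495 µg per sample in Tris/CHAPS/IGEPAL buffer with protease inhibitors, was treated for 3 h in triplicate with fragment at 200 µM or vehicle. Biotin-Ahx-Ub-VS was next added at 0.5 µM final for 1 h. The labelled DUBs were enriched with NeutrAvidin, digested with LysC and trypsin, and run by diaPASEF LC-MS/MS, with values given as average log2 fragment/vehicle ratios by unpaired t-test on global-median-normalised Spectronaut quantities of proteins with ≥2 unique peptides.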
# ATXN3 = ATXN3 (UniProt P54252)
# Outline: as §1
# BAP1 = target: T2, BAP1 (UniProt Q92560)
# T2 sequence (whole entry): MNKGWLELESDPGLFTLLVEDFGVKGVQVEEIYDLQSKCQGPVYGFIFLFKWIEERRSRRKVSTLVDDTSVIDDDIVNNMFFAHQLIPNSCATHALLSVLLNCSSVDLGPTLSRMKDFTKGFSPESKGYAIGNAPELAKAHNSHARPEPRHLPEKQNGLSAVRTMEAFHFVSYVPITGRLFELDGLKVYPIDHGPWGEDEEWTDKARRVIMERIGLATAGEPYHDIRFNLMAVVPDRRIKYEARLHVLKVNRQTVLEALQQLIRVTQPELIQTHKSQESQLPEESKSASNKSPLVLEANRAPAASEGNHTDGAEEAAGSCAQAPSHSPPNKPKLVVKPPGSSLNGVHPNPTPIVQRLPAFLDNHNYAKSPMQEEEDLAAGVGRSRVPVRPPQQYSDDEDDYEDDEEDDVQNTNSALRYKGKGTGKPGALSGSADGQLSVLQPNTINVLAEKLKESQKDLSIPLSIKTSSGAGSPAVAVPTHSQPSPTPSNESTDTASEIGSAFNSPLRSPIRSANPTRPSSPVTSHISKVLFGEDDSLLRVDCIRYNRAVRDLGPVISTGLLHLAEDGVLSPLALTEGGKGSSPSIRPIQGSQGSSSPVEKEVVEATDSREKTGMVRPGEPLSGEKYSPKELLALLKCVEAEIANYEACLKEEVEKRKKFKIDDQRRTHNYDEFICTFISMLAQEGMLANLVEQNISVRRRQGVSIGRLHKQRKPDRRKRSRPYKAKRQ
# Outline: as §1
# EIF3F = EIF3F (UniProt O00303)
# Outline: as §1
# EIF3H = EIF3H (UniProt O15372)
# Outline: as §1
# FAM105A = target: T3, FAM105A (UniProt Q9NUU6)
# T3 sequence (whole entry): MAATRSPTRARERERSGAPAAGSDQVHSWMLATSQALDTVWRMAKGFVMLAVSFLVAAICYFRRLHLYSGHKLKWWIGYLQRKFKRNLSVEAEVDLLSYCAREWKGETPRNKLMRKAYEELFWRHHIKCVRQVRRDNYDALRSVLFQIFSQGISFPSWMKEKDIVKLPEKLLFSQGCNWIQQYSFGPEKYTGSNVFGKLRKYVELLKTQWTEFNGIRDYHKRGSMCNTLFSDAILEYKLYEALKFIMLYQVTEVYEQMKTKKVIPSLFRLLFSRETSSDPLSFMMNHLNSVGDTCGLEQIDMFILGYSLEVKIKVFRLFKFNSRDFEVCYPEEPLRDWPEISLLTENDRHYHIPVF
# Outline: as §1
# OTUB1 = OTUB1 (UniProt Q96FW1)
# Outline: as §1
# OTUD4 = target: T4, OTUD4 (UniProt Q01804)
# T4 sequence (whole entry): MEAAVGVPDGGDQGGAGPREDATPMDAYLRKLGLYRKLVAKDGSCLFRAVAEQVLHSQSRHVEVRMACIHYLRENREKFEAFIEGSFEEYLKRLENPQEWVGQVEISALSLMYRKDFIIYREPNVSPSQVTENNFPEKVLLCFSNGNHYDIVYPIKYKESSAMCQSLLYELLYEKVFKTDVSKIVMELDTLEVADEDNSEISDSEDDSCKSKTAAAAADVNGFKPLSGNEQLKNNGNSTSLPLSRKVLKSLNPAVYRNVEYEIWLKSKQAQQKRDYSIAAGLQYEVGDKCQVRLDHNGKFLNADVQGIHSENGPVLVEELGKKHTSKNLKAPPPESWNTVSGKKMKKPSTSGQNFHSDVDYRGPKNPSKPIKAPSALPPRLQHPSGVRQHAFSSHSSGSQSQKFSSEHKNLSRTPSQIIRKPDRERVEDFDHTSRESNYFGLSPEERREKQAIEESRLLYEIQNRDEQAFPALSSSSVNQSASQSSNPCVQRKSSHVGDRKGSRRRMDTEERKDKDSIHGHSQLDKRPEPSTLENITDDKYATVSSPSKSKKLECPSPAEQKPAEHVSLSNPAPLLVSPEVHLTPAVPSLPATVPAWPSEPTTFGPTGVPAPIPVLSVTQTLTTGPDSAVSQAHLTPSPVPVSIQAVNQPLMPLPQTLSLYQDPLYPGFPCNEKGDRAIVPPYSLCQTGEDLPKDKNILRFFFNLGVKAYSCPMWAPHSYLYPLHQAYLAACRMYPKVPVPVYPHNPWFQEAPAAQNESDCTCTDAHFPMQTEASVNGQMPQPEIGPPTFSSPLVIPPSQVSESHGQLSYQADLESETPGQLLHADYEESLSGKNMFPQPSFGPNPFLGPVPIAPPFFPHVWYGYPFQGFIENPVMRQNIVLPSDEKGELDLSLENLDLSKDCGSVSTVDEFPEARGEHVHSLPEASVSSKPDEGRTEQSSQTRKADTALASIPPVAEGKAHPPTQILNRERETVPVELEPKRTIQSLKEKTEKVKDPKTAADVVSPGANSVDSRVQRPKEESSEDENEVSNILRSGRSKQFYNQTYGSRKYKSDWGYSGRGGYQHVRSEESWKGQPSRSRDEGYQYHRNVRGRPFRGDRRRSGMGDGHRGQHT
# Outline: as §1
# OTUD5 = target: T5, OTUD5 (UniProt Q96G74)
# T5 sequence (whole entry): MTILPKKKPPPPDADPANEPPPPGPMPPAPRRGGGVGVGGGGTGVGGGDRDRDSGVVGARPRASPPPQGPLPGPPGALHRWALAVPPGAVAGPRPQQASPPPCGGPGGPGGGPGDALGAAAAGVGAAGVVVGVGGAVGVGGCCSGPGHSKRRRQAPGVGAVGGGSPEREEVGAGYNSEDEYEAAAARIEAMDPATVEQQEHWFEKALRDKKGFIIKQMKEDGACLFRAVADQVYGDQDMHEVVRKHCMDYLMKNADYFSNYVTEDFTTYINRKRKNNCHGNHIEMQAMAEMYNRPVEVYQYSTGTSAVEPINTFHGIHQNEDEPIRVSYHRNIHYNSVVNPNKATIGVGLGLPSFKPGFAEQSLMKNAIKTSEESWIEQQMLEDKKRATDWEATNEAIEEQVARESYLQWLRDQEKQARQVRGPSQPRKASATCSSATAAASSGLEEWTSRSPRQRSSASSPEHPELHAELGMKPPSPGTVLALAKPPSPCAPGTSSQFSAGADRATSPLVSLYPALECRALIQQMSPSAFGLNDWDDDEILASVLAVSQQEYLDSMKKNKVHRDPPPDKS
# Outline: as §1
# Sequence of EIF3F (O00303 whole entry): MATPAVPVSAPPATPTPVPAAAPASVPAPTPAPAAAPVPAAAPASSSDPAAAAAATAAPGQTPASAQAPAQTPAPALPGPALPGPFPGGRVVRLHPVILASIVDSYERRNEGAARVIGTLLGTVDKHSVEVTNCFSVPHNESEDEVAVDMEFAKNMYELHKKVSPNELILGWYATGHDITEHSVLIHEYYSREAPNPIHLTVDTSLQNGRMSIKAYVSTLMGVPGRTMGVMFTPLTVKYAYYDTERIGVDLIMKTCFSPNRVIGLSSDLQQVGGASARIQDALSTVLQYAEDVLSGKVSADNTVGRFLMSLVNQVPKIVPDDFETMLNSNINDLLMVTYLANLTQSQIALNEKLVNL
# Sequence of EIF3H (O15372 whole entry): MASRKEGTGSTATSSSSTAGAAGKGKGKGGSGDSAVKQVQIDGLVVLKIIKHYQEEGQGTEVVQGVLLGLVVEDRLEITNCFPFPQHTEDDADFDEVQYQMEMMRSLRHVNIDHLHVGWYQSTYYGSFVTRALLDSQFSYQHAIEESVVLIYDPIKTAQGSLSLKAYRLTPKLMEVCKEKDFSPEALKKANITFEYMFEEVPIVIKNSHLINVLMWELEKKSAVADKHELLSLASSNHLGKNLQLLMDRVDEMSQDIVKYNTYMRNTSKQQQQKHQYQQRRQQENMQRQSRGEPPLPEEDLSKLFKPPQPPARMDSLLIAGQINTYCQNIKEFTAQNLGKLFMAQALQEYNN
# Sequence of ATXN3 (P54252 whole entry): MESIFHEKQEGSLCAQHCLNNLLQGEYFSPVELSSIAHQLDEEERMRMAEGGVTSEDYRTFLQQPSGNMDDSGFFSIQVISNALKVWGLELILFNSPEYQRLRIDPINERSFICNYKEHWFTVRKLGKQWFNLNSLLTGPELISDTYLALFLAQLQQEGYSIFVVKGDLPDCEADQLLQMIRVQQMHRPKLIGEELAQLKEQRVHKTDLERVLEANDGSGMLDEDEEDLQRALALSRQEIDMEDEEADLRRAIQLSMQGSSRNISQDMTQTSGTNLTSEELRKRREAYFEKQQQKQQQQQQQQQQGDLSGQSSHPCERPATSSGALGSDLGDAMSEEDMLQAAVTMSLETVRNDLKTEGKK
# Sequence of OTUB1 (Q96FW1 whole entry): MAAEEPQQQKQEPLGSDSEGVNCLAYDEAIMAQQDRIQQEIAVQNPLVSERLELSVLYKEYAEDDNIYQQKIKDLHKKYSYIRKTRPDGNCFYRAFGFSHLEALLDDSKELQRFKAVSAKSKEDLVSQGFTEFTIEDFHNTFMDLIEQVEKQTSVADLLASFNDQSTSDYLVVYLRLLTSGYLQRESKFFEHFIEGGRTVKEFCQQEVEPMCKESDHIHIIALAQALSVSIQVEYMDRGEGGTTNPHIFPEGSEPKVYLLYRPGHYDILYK
compound,measurement,setting,value
CN(C)C(=O)c1ccc(CNC(=O)CCl)cc1,log2 ratio of Biotin-Ahx-Ub-VS probe labelling,ALG13,0.104
same,log2 ratio of Biotin-Ahx-Ub-VS probe labelling,ATXN3,-0.0706
same,log2 ratio of Biotin-Ahx-Ub-VS probe labelling,BAP1,-2.84 (active)
same,log2 ratio of Biotin-Ahx-Ub-VS probe labelling,EIF3F,0.137
same,log2 ratio of Biotin-Ahx-Ub-VS probe labelling,EIF3H,0.092
same,log2 ratio of Biotin-Ahx-Ub-VS probe labelling,FAM105A,0.248
same,log2 ratio of Biotin-Ahx-Ub-VS probe labelling,OTUB1,-0.0918
same,log2 ratio of Biotin-Ahx-Ub-VS probe labelling,OTUD4,-0.365
same,log2 ratio of Biotin-Ahx-Ub-VS probe labelling,OTUD5,-0.146
